# Entries with a potency or affinity are not part of this list. Results filed as inconclusive are left out. Calls of active or inactive are those of the source.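 How the source made its calls: active means cytotoxic in every repeat run, with fitted half-maximal concentration at most twice the top tested dose; inconclusive means runs disagree, or flat partial drop, or poor curve fit; inactive means inactive in every run.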
# Assay: embryonic kidney cell viability loss – CellTiter-Glo luminescence, dry powder, set 20, cytotoxicity control, dose response (AID 1117293)
# Settings: HEK293T viability, CellTiter-Glo ATP luminescence, 72 h; series mostly up to 26 µM; activity change, negative = cytotoxicity: at the top concentration
SMILES,"activity change, negative = cytotoxicity",outcome
Cc1ccc(NC(=O)NC2(C(=O)N3CCOCC3)CCCCC2)cc1,-8.01% (inactive),–
CC(=O)N1CCN(C(=O)C2(NC(=O)Nc3ccc(C)cc3)CC2)CC1,-6.62% (inactive),–
O=[N+]([O-])c1ccc(S(=O)(=O)Nc2cc(C(F)(F)F)ccc2N2CCCCC2)c([N+](=O)[O-])c1,1.21% (inactive),–
COc1ccc(C(=O)Nc2cccc(C(F)(F)F)c2)cc1S(=O)(=O)O,-16.2% (inactive),–
CC(=O)N1CCN(C(=O)C2(NC(=O)Nc3ccc(F)cc3)CCCCC2)CC1,-2.65% (inactive),–
CC(=O)N1CCN(C(=O)CNC(=O)Nc2ccc(C)cc2)CC1,-21.5% (inactive),–
COc1ccc(S(=O)(=O)Nc2cc(C(F)(F)F)ccc2N2CCCCC2)cc1,-15.2% (inactive),–
COc1ccc(C(=O)O)cc1S(=O)(=O)Nc1cc(C(F)(F)F)ccc1N(C)C,-19.4% (inactive),–
CC(=O)N1CCN(C(=O)C2(NC(=O)Nc3cccc(F)c3)CCCCC2)CC1,-6.5% (inactive),–
O=S(=O)(Nc1cc(C(F)(F)F)ccc1N1CCCCC1)c1ccc(Br)cc1,-7.61% (inactive),–
CC(=O)N1CCN(C(=O)C2(NC(=O)Nc3ccc(C(C)C)cc3)CCCCC2)CC1,-3.9% (inactive),–
CC(=O)N1CCN(C(=O)C2(NC(=O)Nc3ccccc3F)CCCCC2)CC1,–,inactive
O=S(=O)(Nc1cc(C(F)(F)F)ccc1N1CCCCC1)c1ccc(Cl)cc1,-21.7% (inactive),–
CC(=O)N1CCN(C(=O)C2(NC(=O)Nc3ccc(F)cc3)CCCC2)CC1,-2.16% (inactive),–
COc1ccc(C(=O)O)cc1S(=O)(=O)Nc1cccc(N2CCCCC2)c1C(F)(F)F,10.9% (inactive),–
O=C(Nc1cc(C(F)(F)F)ccc1N1CCCCC1)c1ccc(S(=O)(=O)O)cc1,8.17% (inactive),–
Cn1cnc(S(=O)(=O)Nc2cc(C(F)(F)F)ccc2N2CCCCC2)c1,4.84% (inactive),–
COc1ccc(C(=O)Nc2cc(C(F)(F)F)ccc2N2CCOCC2)cc1S(=O)(=O)O,-8.67% (inactive),–
CC(=O)N1CCN(C(=O)C2(NC(=O)Nc3ccc(C(C)C)cc3)CCCC2)CC1,4.56% (inactive),–
COc1ccc(C(=O)Nc2ccccc2N2CCCCC2)cc1S(=O)(=O)O,-2.25% (inactive),–
O=S(=O)(O)c1ccc(N2N=C(c3ccccc3)CC2c2ccccc2)cc1 (centres undefined),-6.63% (inactive),–
O=S(=O)(Nc1cc(C(F)(F)F)ccc1N1CCCCC1)c1ccc(F)cc1,-23.4% (inactive),–
CC(=O)N1CCN(C(=O)C2(NC(=O)Nc3ccc(C(F)(F)F)cc3)CCCCC2)CC1,-10.4% (inactive),–
CC(=O)N1CCN(C(=O)C2(NC(=O)Nc3cccc(C(F)(F)F)c3)CCCCC2)CC1,-5.58% (inactive),–
